Experimental data published in PubChem BioAssay AID504929 (The Scripps Research Institute Molecular Screening Center, 2011).
Activity calls are given as the source filed them. The rule behind the calls is not given here.

Assay: AlphaScreen signal with amyloid beta 1-40, late-stage follow-up, counter-screen for Wee1 degradation inhibitor project, biochemical, amplified proximity luminescence (AID 504929)
Details: Abeta1-40 counterscreen, concentration not given here

Compound | signal
c1ccc2[nH]c(CNc3nc(N4CCOCC4)nc4c3ncn4-c3ccsc3)nc2c1 | 75% (active)
O=[N+]([O-])c1cccc2[nH]c(CNc3nc(N4CCOCC4)nc4c3ncn4-c3ccsc3)nc12 | 60% (active)
